Screens (PubChem BioAssay)
PL synth Enamine: animal cell phospholipid biosynthesis inhibition, Enamine screen; ZR-82 CHO cells, pyrene fatty acid UV survival, CellTiter Blue; peroxisome-deficient CHO-K1 mutant line; plus DGAT-1, DGAT-2 and ACAT inhibitors; calls only at 10 µM; actives 0.4% (n = 20,000);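 active = cell survival signal 2 SD away from solvent-only control wells, confirmed on one or two retests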;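 also: 3 h compound exposure then viability read about one day after UV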
Calls only; 0 = inactive; + = active, no number. This excerpt belongs to a sample that is enriched for hits.

SMILES	PL synth Enamine
CCOC(=O)c1c(N)oc(C)c1C(C)=O	0
COCCN=c1scc(-c2ccc(OC(F)F)cc2)n1/N=C(\C)c1ccc2c(c1)OCO2	0
NC(=S)N=Nc1c2[nH]c3ccccc3nc-2c2ccccc12	0
O=[N+]([O-])c1ccc(N/N=C/c2cc(Br)ccc2OC(F)F)c([N+](=O)[O-])c1	0
S=C(N/N=C/c1ccc2ncccc2c1)Nc1cccnc1	0
S=C(NNc1ccnc2cc(Cl)ccc12)Nc1ccc(Cl)cc1	0
CCOC(=O)c1oc2cc(OCC3OC(COC(C)=O)C(OC(C)=O)C(OC(C)=O)C3OC(C)=O)ccc2c(=O)c1-c1cscn1 (stereo unspecified)	0
O=[N+]([O-])c1cc(S(=O)(=O)N/N=C2\CCc3ccccc32)ccc1Cl	0
O=C(NNC(=O)C1CCCO1)c1ccco1 (stereo unspecified)	0
Cc1ccc(-c2nnc(-n3nnc4cc(C)c(C)cc43)c3ccccc23)cc1C	0
CCN(CC)c1ccc(N=Nc2c(Br)cc([N+](=O)[O-])cc2Br)cc1	0
CC1C/C(=N\NC(=O)C(N)=O)CC(C)(C)C1 (stereo unspecified)	0
C=CCn1sc(N)c(C(=O)OCC)c1=S	+
CN1/C(=C\C=N\Nc2nc3ccccc3s2)C(C)(C)c2ccccc21	0
Cc1sc2ncnc(SCC(=O)Nc3sc4c(c3C(N)=O)CCC4)c2c1C	0
C=CCNC(=S)Nc1ccc(F)c(Cl)c1	0
Brc1ccc(/C=N/NC2=Nc3cccc4cccc2c34)cc1	0
O=[N+]([O-])c1cc(NC(=S)NC2CCCCC2)ccc1Cl	0
C=C(C)CNC(=S)N/N=C/C1=CCC2CC1C2(C)C (stereo unspecified)	0
C=CCNC(=S)N/N=C1\CCc2ccccc21	0
CC1C/C(=N\NC(=S)NC2CCCCC2)CC(C)(C)C1 (stereo unspecified)	+
Cc1cc(C)nc(NNc2ncnc(N)c2[N+](=O)[O-])n1	0
CC1(C)C2CC=C(/C=N/NC(=S)Nc3cccnc3)C1C2 (stereo unspecified)	0
CN1/C(=C2\C=NN(c3ccccc3)P2(=O)Nc2ccc([N+](=O)[O-])cc2)C(C)(C)c2ccccc21 (stereo unspecified)	+
CCCCCCCCC1=NN2CCS(=O)(=O)N=C2S1	0
SMILES	PL synth Enamine
CC1(C)C2CC=C(/C=N/NC(=S)NC3CCCCC3)C1C2 (stereo unspecified)	+
O=C(CSc1nnc2c(Cl)cc(Cl)cn12)N(CC1CCCO1)C1CCS(=O)(=O)C1 (stereo unspecified)	0
Cc1cc(Sc2ncnc(N)c2[N+](=O)[O-])ncn1	+
c1cc[n+](CCCCC[n+]2ccccc2)cc1	0
O=[N+]([O-])c1ccc(Cl)c(S(=O)(=O)Nc2ccc(SC(F)F)cc2)c1	0
CC1(C)C2CC=C(/C=N/NC(N)=S)C1C2 (stereo unspecified)	0
Cc1sc2ncnc(NC3CCC(O)CC3)c2c1C (stereo unspecified)	0
C/C(=N\n1c(-c2ccc(OC(F)F)cc2)csc1=NC(C)C)c1ccc(-n2ccnc2)cc1	+
CN=c1scc(-c2ccc(Cl)cc2Cl)n1/N=C/c1ccccc1I	0
c1ccc(C2=NN3C(C2)c2ccccc2OC32CCCCC2)cc1 (stereo unspecified)	0
Fc1cccc(F)c1/C=N/n1c(-c2cc3ccccc3o2)csc1=NCCc1ccccc1	+
CCNC(=S)N/N=C/C1=CCC2CC1C2(C)C (stereo unspecified)	0
Cc1ccc(-c2nnc(N/N=C/c3c(-c4ccccc4)nc4ccccn34)c3ccccc23)cc1C	+
CN(C)P(=Nc1ccc([N+](=O)[O-])cc1Br)(N(C)C)C(C)(C)C	0
O=C(O)CC1Sc2ccccc2NC1=O (stereo unspecified)	0
O=C(NCCSCc1ccco1)c1ccc([N+](=O)[O-])s1	0
O=C(Oc1ccc2c(C(F)(F)F)cc(=O)oc2c1)C1=CC=CN2CCS(=O)(=O)N=C12	0
CCOP(=O)(OCC)C1(C)N(C)c2ccc(N=Nc3ccc([N+](=O)[O-])cc3)cc2C1(C)C (stereo unspecified)	+
Clc1ccc(NN=C2c3ccccc3-c3ccccc32)cc1	0
C(=N\N1CCN(C(c2ccccc2)c2ccccc2)CC1)/c1c(-c2ccccc2)nc2ccccn12	0
O=[N+]([O-])c1cccc(NN=C2c3ccccc3-c3ccccc32)c1	0
Cc1c(C2Sc3ccccc3NC2=O)c2ccccn2c1C1Sc2ccccc2NC1=O (stereo unspecified)	+
c1csc(CN2CCN(c3nc(CN4CCOCC4)nc4sc5c(c34)CCC5)CC2)c1	0
